GLP-1R agonist = activates the human GLP-1 receptor; hit rate 0.007% among 380,000; P43220; HEK293 GLP-1R CRE-luciferase, luminescence, 4-6 h; cells express a hypersensitive GLP-1R form; Potency, µM (doses to about 45.6 µM), for inactives: at the highest dose activation, actives largely listed as activators; further: potency means the concentration at half of the fitted maximal effect; % of control where 0% means no effect
GLP1R cytotox = cytotoxicity in counter-screen for GLP-1R inverse agonists. AID 624418. hit rate 0.13% among 410,000. HEK293 cAMP-luciferase reporter cells, luminescence, 24 h. Potency, µM (highest dose often 38.3 µM), without a hit: top-dose activity change, negative = inhibition, actives largely listed as inhibitors;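 further: loss of luciferase light is scored as toxicity; potency means the concentration at half of the fitted maximal effect; on the % scale 0 is the no-effect control and ±100 the full control effect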
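Seeding density was 200 cells/uL; after overnight-length (12 h) culture, 23 nL compounds went on for 24 h at 37 °C. Readout used a luciferase detection reagent, luminescence taken after 12 min at room temperature.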
GLP-1R inv ag = acts as inverse agonist at human GLP-1 receptor; HEK293 GLP-1R CRE-luciferase, luminescence, 24 h; GLP-1R form is constitutively active; Potency, µM (titrated, usually from 38.3 µM), for inactives: at the top dose activity change, negative = inhibition, usual class: inhibitors; hit rate 1.6% among 410,000; AID 624417; further: potency means the concentration at half of the fitted maximal effect; on the % scale 0 is the no-effect control and ±100 the full control effect; nearly all actives have a fitted effect of over 55% in size
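Constitutively active GLP-1R drives a cAMP-responsive luciferase in stably transfected HEK293 cells; test compounds are added after overnight (12 h) attachment and left 24 hr, and signal loss in luminescence marks inhibition.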
TRHR enhancer-1 = allosteric enhancers of human TRH receptor | P34981 | TRHR cells, fluo-8 calcium fluorescence, EC20 TRH enhancement | enhancement, % at 2 µM | hit rate 0.66% among 360,000; in the data active means enhancement above about 30%; further: 0% is about no effect
Target sequence (P34981 whole entry, looked up): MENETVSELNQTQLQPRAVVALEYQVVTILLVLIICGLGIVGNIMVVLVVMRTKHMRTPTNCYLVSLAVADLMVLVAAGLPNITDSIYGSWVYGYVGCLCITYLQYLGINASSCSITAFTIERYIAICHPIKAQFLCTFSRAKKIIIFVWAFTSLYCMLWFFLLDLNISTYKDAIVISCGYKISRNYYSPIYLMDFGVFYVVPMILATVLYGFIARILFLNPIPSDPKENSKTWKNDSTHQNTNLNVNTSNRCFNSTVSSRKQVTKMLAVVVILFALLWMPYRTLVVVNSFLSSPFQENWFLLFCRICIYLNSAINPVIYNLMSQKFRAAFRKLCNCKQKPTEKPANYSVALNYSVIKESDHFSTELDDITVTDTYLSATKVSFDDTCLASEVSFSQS
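TRHR-expressing cells loaded with fluo-8 calcium dye were read kinetically (ex 480/em 530) during compound addition, then stimulated with an EC20 of TRH (10 nM final). Enhancement of the Gq-mediated intracellular calcium response was scored.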
PTHR1 ag = activates the human parathyroid hormone receptor PTHR1; HEK293 GP2 PTHR1 cells, GloSensor cAMP luminescence, 1 h; hit rate 0.075% among 410,000; Q03431; Potency, µM (series often up to 115 µM), for the others: at the highest dose activation, hits mostly activators; further: potency means the concentration at half of the fitted maximal effect; nearly all actives have a fitted effect of over 55% in size
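HEK-293-derived GP2 cells expressing PTHR1 and a GloSensor cAMP reporter, 3,000/well, plated overnight, given luciferin plus IBMX (each 0.5 mM as added) for 1 h at 37 °C, then compound for 1 h at 37 °C. Luminescence was read after 15 min at room temperature.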
TRHR agonist-1 = TRH receptor (human) agonism; TRHR cells, calcium flux fluo-8, FDSS agonist mode; activation, % at 2 µM; hit rate 0.18% among 360,000; in the data active means activation above about 30%; further: 0% is about no effect
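In this calcium-flux screen, cells bearing human TRHR are dye-loaded with fluo-8, baselined for 10 cycles, then exposed to library compounds; positive kinetic calcium responses during the agonist phase mark hits, with TRH as control.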
TRHR enhancer-2 = human TRH receptor allosteric enhancement confirmation; shares compounds with TRHR enhancer-1; TRH receptor cell assay, enhancer confirmation qHTS; activity change, negative = inhibition, % at 46.1 µM; 970 tested, under 10 active;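 further: compound effect scored on response to added TRH at EC20 of 10 nM; 0% is about no effect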
TRHR agonist-2 = human TRH receptor agonism confirmation | shares compounds with TRHR enhancer-1 | TRHR-expressing cells, agonist activation read-out | Potency, µM (top dose mostly 46.1 µM), for the others: top-dose activation, most hits filed as activators | hit rate 8% among 970 | AID 493078; further: potency means the concentration at half of the fitted maximal effect; 0% is about no effect; nearly all actives have a fitted effect of over 75% in size
* hit, by the source's call; i = inactive; ? = inconclusive; . = no result given; [ ] = another dose, or the depositor's remark. Sampled rows, rich in hits. Any-hit rate of the full collection: about 2.4%. Unless noted, the call rests on the fitted dose curve; in most records, active means well fitted curve in the direction sought with a large enough effect; inconclusive means small, poorly fitted or top-dose-only effect, or another doubt; inactive means no such curve, though single readings can be large; an effect the other way counts as inactive or inconclusive.

SMILES	GLP-1R agonist	GLP1R cytotox	GLP-1R inv ag	TRHR enhancer-1	PTHR1 ag	TRHR agonist-1	others
Cc1c(C)c2ccc(OCC(=O)c3ccccc3)cc2oc1=O	-2%	-13%	35%	2	17%	0
COCCOC(=O)C1=C(C)N(c2ccccc2)C(=O)NC1c1cccc([N+](=O)[O-])c1 (configuration not stated)	0%	-13%	8%	50*	-8%	-1	TRHR enhancer-2=-19;TRHR agonist-2=0%
CCCC[C@@H]1CNC(=S)N1CC1CCCCC1	0%	-31%	?	1	-26%	-1
COc1cc(OC)cc(-c2c(-c3ccc(F)cc3)c3cc(-c4cccc5[nH]ccc45)ccc3n2C)c1	-5%	9%	5.6µM*	-7	-30%	0
COc1ccc(C(=O)c2sc3nc(-c4ccccc4)ccc3c2N)cc1OC	-3%	61%	?	2	i	44*	TRHR enhancer-2=-3;TRHR agonist-2=?
COc1ccc(CNC(c2ccccc2)c2ccc(Cl)cc2)cc1 (configuration not stated)	5%	0%	?	-1	-5%	0
Cc1nnc(NC(=O)c2sc3nc(-c4cccs4)cc(C(F)(F)F)c3c2N)s1	-22%	47%	?	2	-20%	52*	TRHR enhancer-2=5;TRHR agonist-2=?
Cc1cc(=O)n(CC(=O)NC(C)c2ccccc2)c2c1c(C)nn2-c1cccc(F)c1 (configuration not stated)	.	21%	12%	-4	-32%	-1
Cc1cccc(NC2=CC(=O)OC(C)C2)c1 (configuration not stated)	-8%	2%	0%	-2	i	0
Cc1nn(CC(=O)Nc2ccc3c(c2)nc2n3CCN(C3CCCCC3)C2)c(=O)c2ccccc12	2%	24%	-17%	46*	-29%	0	TRHR enhancer-2=6;TRHR agonist-2=6%
COC(=O)CCCNC(=O)OCc1ccc([N+](=O)[O-])cc1	0%	1%	31%	67*	-10%[57.5 µM]	-1	TRHR enhancer-2=-3;TRHR agonist-2=2%
CC1CCN(Cc2c(C(=O)N/N=C/c3ccc(C(C)C)cc3)nnn2-c2nonc2N)CC1	5%	8%	?	52*	-8%	1	TRHR enhancer-2=4;TRHR agonist-2=2%
COc1ccc(NC(=S)NC(C)C(c2ccccc2)N2CCOCC2)cc1 (configuration not stated)	12%	0%	-13%	10	i	-1
Cc1c(C)n(Cc2ccccc2)c2ccc(C(=O)N3CCN(c4ccccc4)CC3)cc12	.	-2%	?	-3	i	0
CCCCc1nc2cc(C(=O)N3CCNC(=O)C3CC(=O)OC)ccc2o1 (configuration not stated)	-4%	2%	12%	89*	i	0	TRHR enhancer-2=0;TRHR agonist-2=-1%
Cc1cccc(N2CCN(C(=O)c3ccccn3)CC2C)c1 (configuration not stated)	1%	-10%	7%	1	i	-2
COc1cc2[nH]c(=O)[nH]c(=O)c2cc1OC	0%[19.8 µM]	.	.	.	.	.
COc1ccc(C)cc1N/C(N)=N/c1nc(C)cc(C)n1	-7%	-12%	-8%	2	i	3
Cc1ccc(CNC(=O)c2ccc3c(c2)nc(C)n3-c2cc(C)cc(C)c2)cc1	.	-5%	?	1	-41%	-1
CC1CCN(C(=O)c2ccc(NS(=O)(=O)c3ccccc3)cc2)CC1	15%	-2%	8%	44*	-43%	-1	TRHR enhancer-2=1;TRHR agonist-2=1%
COc1ccc(CN2COc3ccc4c(-c5ccccc5)cc(=O)oc4c3C2)cc1	.	51%	11%	0	-24%	-1
COc1ccc(CCNc2oc(-c3ccccc3OC)nc2C#N)cc1OC	19%	-7%	75%	43*	i	1	TRHR enhancer-2=?;TRHR agonist-2=0%
CC(C)CCNC(=O)NC(=O)CSc1ccc(S(=O)(=O)N2CCOCC2)cn1	-4%	1%	-4%	63*	i	-1	TRHR enhancer-2=13;TRHR agonist-2=-1%
